ssDAF12 agonist: activates DAF-12 receptor from parasite S. stercoralis; activation, % at 6.8 µM; 370,000 compounds, 1% hits; HEK293 ssDAF-12/GRIP1 lit1-tk-luc reporter, luminescence; % of 3 µM dafachronic acid response;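 active means activation above the mean over all tested compounds plus 3 SD, cut at about 0.9% in these data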
DAX1 inh-1: blocks DAX1 repression of SF-1 activated StAR promoter; HEK293T StAR-luciferase reporter, SF-1/DAX-1 repression relief; inhibition, % at 6.8 µM; 370,000 compounds, 1.1% hits;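 active means inhibition above the mean over all tested compounds plus 3 SD, cut at about 3.6% in these data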;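 further: higher inhibition means more luminescence from relief of DAX-1 repression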
DAX1 inh-2: NR0B1 (DAX1) inhibition; HEK293 Gal4-DAX1 luciferase reporter, luminescence; AID 504766; inhibition, % at 6.75 µM; 340,000 compounds, 0.99% hits; P51843;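 active means inhibition above the mean over all tested compounds plus 3 SD, cut at about 4.2% in these data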;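 further: inhibition shows as a rise in luminescence from relieved DAX1 repression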
Target sequence (P51843 207-470 limits assumed): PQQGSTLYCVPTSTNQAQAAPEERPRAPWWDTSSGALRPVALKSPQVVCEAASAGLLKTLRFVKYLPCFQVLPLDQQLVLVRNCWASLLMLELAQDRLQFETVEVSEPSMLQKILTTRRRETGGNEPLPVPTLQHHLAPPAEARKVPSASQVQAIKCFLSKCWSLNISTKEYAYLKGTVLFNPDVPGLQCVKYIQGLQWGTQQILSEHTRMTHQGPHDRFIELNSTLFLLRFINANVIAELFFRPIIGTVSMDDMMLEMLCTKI
GAA850 FXN act: frataxin GAA850 promoter activation | HEK293 lucGAA850 FXN promoter luciferase reporter, 24 h; percent of 10 µM SAHA response | AID 540364 | activation, % at 6 µM | 360,000 compounds, 0.56% hits;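 active means activation above the average of all compounds screened plus 3 SD, cutoff fixed separately per campaign, cut at about 7.5% in these data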
hcDAF-12 act: activates DAF-12 receptor from parasite H. contortus | AID 652067 | activation, % at 6.8 µM | HEK293 hcDAF-12 lit1-tk-luc reporter, luminescence; 0% DMSO, 100% Δ7-dafachronic acid | 370,000 compounds, 1.4% hits;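 active means activation above the mean of all tested compounds plus 3 SD, cut at about 5.5% in these data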
hgDAF-12 ag: hgDAF-12 agonism, primary luciferase screen | activation, % at 6.8 µM | 370,000 compounds, 1.8% hits | HEK293 GAL4-hgDAF12 UAS-luciferase reporter, agonist luminescence; normalized to butyrate control;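 active means activation above a cutoff set at the mean of all screened compounds plus 3 SD, cut at about 10% in these data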
hgDAF12 ag: confirmation of H. glycines DAF-12 agonists; 3,300 compounds, 80% hits; AID 743050; HEK293 GAL4-hgDAF12 luciferase reporter, agonist mode; percent of butyrate response; shares compounds with hgDAF-12 ag; activation, % at 6.8 µM;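 active means mean activation over triplicate wells above the hit cutoff derived from the earlier primary screen, cut at about 11% in these data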
LXR ag 2: activates human LXR-beta, counter-screen for DAF-12 agonists | shares compounds with hgDAF-12 ag | HEK293 Gal4-LXR luciferase reporter, 24 h | activation, % at 6.8 µM | 3,300 tested, under 10 active;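 active means mean activation of the triplicate above a set limit carried over from the primary screen, none filed active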
Target sequence (P55055 whole entry, looked up, the tested form may be a part): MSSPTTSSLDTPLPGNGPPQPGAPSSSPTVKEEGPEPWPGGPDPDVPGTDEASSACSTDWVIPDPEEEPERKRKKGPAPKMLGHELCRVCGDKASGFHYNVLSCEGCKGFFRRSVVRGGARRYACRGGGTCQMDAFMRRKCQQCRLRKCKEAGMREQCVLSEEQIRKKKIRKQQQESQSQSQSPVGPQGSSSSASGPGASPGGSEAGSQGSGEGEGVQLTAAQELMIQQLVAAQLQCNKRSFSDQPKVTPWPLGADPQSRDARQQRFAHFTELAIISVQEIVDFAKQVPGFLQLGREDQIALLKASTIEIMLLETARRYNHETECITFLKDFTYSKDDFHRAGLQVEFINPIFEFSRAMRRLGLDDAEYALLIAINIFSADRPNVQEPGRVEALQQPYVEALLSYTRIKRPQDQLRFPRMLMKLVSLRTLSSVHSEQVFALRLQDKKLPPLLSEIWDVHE
Of the large screens only hits and unclear results are named; the others gave an inactive call (follow-up assays come after a bar, where shown); ! = a repeat was not active. In the library only some 4.5% were active in any assay of this set; here they are far more common.

CCc1ccc2c(c1)[C@H]1OCC[C@H]1[C@@H](c1cccs1)N2	hgDAF-12 ag 14 | hgDAF12 ag 11 | LXR ag 2 inactive
O=C(N=C1N=C2C=CC(Br)=CN2Cc2ccccc21)c1ccc([N+](=O)[O-])cc1[N+](=O)[O-]	ssDAF12 agonist 1.1, hgDAF-12 ag 14 | hgDAF12 ag 14 | LXR ag 2 inactive
COC(=O)c1cccc(Cn2ccc3ccc(-c4ccc5ccn(C(=O)C6CCC6)c5c4)cc32)c1	none (no result: DAX1 inh-2, GAA850 FXN act)
COc1cc(C(=O)Nc2ccc3c(c2)OCCO3)c(-n2cnnn2)cc1OC	none
O=C(Nc1cccc(O)c1)c1ccc(C(F)(F)F)cc1	hgDAF-12 ag 14 | hgDAF12 ag 13 | LXR ag 2 inactive
O=C(O)c1ccc(/C=C2\CCCc3c2nc2ccccc2c3C(=O)O)cc1	none
Cc1ccc(-c2nc(C#N)c(NCc3ccco3)o2)cc1	hgDAF-12 ag 14 | hgDAF12 ag 16 | LXR ag 2 inactive
O=C(O)c1cccc(N/N=C/c2ccc(OC(F)(F)F)cc2)c1	none
O=C(Nc1nc2ccccc2[nH]1)c1cccc([N+](=O)[O-])c1	hgDAF-12 ag 16 | hgDAF12 ag 14 | LXR ag 2 inactive
CCC[C@H]1[C@@H](OC(=O)NCc2ccc(OC)c(OC)c2)CC[C@@]23CCCN2C(=O)CCC[C@@H]13	none (no result: DAX1 inh-1, DAX1 inh-2, GAA850 FXN act)
O=C(Nc1cccc(C(F)(F)F)c1)c1cc[n+]([O-])cc1	none
CC(C)C(N)c1csc(Nc2nncc3ccccc23)n1 (stereo not given)	hgDAF-12 ag 14 (no result: DAX1 inh-2) | hgDAF12 ag inactive | LXR ag 2 inactive
O=C(NCc1cccc(F)c1)c1[nH]c(C(F)(F)F)nc1-c1ccccc1	none (no result: DAX1 inh-2, GAA850 FXN act)
COc1ccc(C(=O)Nc2nnc([C@@H]3C[C@H](O)[C@@H](CO)O3)s2)cc1	none (no result: DAX1 inh-2)
COc1ccc(NC(=O)CSc2nc(N)c3cc4c(nc3n2)CCCC4)cc1	hgDAF-12 ag 18 | hgDAF12 ag inactive | LXR ag 2 inactive
Cc1nc2ccc(N=NC3=C(O)CCCC3=O)cc2s1	none
CN(C)c1ccc(/C=C2\CCCc3c2nc2ccccc2c3C(=O)O)cc1	ssDAF12 agonist 1.6, hcDAF-12 act 5.7, hgDAF-12 ag 13 | hgDAF12 ag 13 | LXR ag 2 inactive
CCOC(=O)c1ccc(NC(=O)N2CCOCC2)cc1	none
CC(C)C(=O)OCC(=O)Nc1ccc(N=Nc2ccccc2)cc1	hgDAF-12 ag 16 | hgDAF12 ag 17 | LXR ag 2 inactive
COCCNC(=O)/C(C#N)=C/c1cc(C)n(-c2ccc(C)cc2)c1C	hcDAF-12 act 6.1, hgDAF-12 ag 22 | hgDAF12 ag 15 | LXR ag 2 inactive
O=C(NNC(=S)Nc1ccc(Br)cc1)c1ccccc1Br	none
O=C(NC1CCCC1)C1(C(=O)C2CC2)CC(c2ccccn2)=NO1 (stereo not given)	none (no result: DAX1 inh-2, GAA850 FXN act)
Cc1onc(-c2ccccc2)c1C(=O)NCC(=O)Nc1cc(Cl)ccc1Cl	none
CN(CC(=O)Nc1ccc(F)c(F)c1F)C(=O)C1=NN(c2ccccc2)C(=O)CC1	none
CCOc1ccc(S(=O)(=O)N2CCCC(C(=O)Nc3cccc(C)c3)C2)cc1 (stereo not given)	none
Cc1ccc(NC(=O)c2cc(-c3cccc(O)c3)on2)cc1C	ssDAF12 agonist 1.0, hgDAF-12 ag 14 | hgDAF12 ag 14 | LXR ag 2 inactive
Cc1cc(NC(=O)c2cccc(Oc3ccccc3)c2)n[nH]1	DAX1 inh-1 3.7, hgDAF-12 ag 19 | hgDAF12 ag 13 | LXR ag 2 inactive
CCN(CC)c1ccc(NC(=O)c2ccccc2F)cc1	hcDAF-12 act 5.6, hgDAF-12 ag 14 | hgDAF12 ag 21 | LXR ag 2 inactive
CCOC(=O)c1[nH]c(C)c(C(=O)Nc2ccc(F)cc2)c1C	none
O=c1[nH]c2ccccc2nc1/C=C/c1ccc(F)cc1	hgDAF-12 ag 16 | hgDAF12 ag 11 | LXR ag 2 inactive
O=C(/C(C=Nc1cc2c(oc1=O)CCCC2=O)=C(\O)c1ccccc1)c1ccccc1	hgDAF-12 ag 14 | hgDAF12 ag inactive | LXR ag 2 inactive
COc1ccc(-c2cn3c(C)c(C(=O)NC(C)(C)C)sc3n2)cc1	hcDAF-12 act 6.0, hgDAF-12 ag 18 | hgDAF12 ag 12 | LXR ag 2 inactive
CN(CCO)C1CN(Cc2cn(Cc3ccccc3F)nn2)S(=O)(=O)C1 (stereo not given)	none (no result: DAX1 inh-2, GAA850 FXN act)
O=C1N=c2ccccc2=C1c1sc(=S)n(NC(=O)c2cccc(O)c2)c1O	none
COc1ccc(-c2cc3ccc(O)cc3oc2=O)cc1	hgDAF-12 ag 14 | hgDAF12 ag 14 | LXR ag 2 inactive
Cc1cc(O)ccc1Nc1cc(-c2cccc(N(C)C)c2)ncn1	DAX1 inh-1 4.2, hcDAF-12 act 5.8, hgDAF-12 ag 14 (no result: DAX1 inh-2) | hgDAF12 ag 18 | LXR ag 2 inactive
Oc1ccccc1C=Nc1ccccc1-c1nc2ccccc2[nH]1	hgDAF-12 ag 18 | hgDAF12 ag inactive | LXR ag 2 inactive
O=C1c2ccccc2CN1CCSC(=S)N1CCOCC1	hgDAF-12 ag 16 | hgDAF12 ag 16 | LXR ag 2 inactive
CC/C(=N\Nc1nncc2ccccc12)c1ccc(F)cc1	hgDAF-12 ag 16 | hgDAF12 ag 16 | LXR ag 2 inactive
O=C(NNC(=O)C1CC=CCC1C(=O)O)c1cccs1 (stereo not given)	hgDAF-12 ag 17 | hgDAF12 ag inactive | LXR ag 2 inactive
COC(=O)Nc1ccc2c(c1)N(C(=O)CCN1CCN3CCCC3C1)c1ccccc1CC2 (stereo not given)	hgDAF-12 ag 18! | hgDAF12 ag inactive | LXR ag 2 inactive
O=C(NCCc1cccc(F)c1)c1cc2ccccn2n1	hgDAF-12 ag 14 (no result: DAX1 inh-2, GAA850 FXN act) | hgDAF12 ag 12 | LXR ag 2 inactive
CC(/C=N/NC(=O)c1ccc(Cn2cc([N+](=O)[O-])cn2)o1)=C\c1ccccc1	none
O=[N+]([O-])c1ccc2nc(-c3ccccc3)[nH]c2c1	DAX1 inh-1 4.0, hgDAF-12 ag 20 | hgDAF12 ag 18 | LXR ag 2 inactive
Cc1ccc(CN2CCN(C3CCCC3)C(CCO)C2)s1 (stereo not given)	none
COc1ccccc1NC(=O)CNC(=O)c1ccccc1	none
COc1cc(CN2C(=O)C(C)ON=C2c2ccccc2F)cc(OC)c1 (stereo not given)	none (no result: DAX1 inh-2)
CC(C)(C)n1cnc2cc(NC(=O)c3ccc(Cl)cc3)ccc21	ssDAF12 agonist 1.3, hgDAF-12 ag 14 | hgDAF12 ag 19 | LXR ag 2 inactive
O=C(Nc1nc2ccccc2[nH]1)C1CC1	none
Cc1ccc(OCC(=O)N/N=C\c2ccc(O)cc2)c([N+](=O)[O-])c1	none
CC(NCc1ccco1)C(=O)N1CCN(c2cccc(C(F)(F)F)c2)CC1 (stereo not given)	none (no result: DAX1 inh-2, GAA850 FXN act)

Screening results as filed in PubChem BioAssay.
